Among the data in ChEMBL document CHEMBL5308504, “Tm Shift (DSF) assay results for EUbOPEN Chemogenomics Library” (2023) are ΔTm values, retold here.

What is called ΔTm is the shift of the melting midpoint relative to a reference.

Settings in all cases: Compound concentration 20.0 uM, Protein concentration 2.0 uM, Result type QC Liability
For experiment [1], the target named is Tyrosine-protein kinase ABL1 (Homo sapiens) (UniProt P00519).
The target of experiment [2] is Cyclin-dependent kinase 2 (Homo sapiens) (UniProt P24941).
Experiment [3] concerns the target Casein kinase I isoform delta (Homo sapiens) (UniProt P48730).
Experiment [4] deals with Glycogen synthase kinase-3 beta (Homo sapiens) (UniProt P49841).
Sequence of Glycogen synthase kinase-3 beta (Homo sapiens) (P49841 whole entry, looked up): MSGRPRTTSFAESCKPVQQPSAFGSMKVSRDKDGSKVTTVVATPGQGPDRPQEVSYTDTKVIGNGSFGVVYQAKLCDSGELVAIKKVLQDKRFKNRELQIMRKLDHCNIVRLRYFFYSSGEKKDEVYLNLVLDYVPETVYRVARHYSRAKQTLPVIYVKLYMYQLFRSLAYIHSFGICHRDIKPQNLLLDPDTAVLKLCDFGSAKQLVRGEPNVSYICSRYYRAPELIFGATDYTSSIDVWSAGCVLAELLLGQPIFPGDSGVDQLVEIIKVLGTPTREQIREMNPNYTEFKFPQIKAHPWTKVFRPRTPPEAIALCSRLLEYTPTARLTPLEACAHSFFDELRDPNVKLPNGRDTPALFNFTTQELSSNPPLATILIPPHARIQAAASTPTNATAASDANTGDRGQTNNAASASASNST
Experiment [5] has as its target Mitogen-activated protein kinase 1 (Homo sapiens) (UniProt P28482).
The target of experiment [6] is T1, Aurora kinase A (Homo sapiens) (UniProt O14965).
T1 sequence (whole entry): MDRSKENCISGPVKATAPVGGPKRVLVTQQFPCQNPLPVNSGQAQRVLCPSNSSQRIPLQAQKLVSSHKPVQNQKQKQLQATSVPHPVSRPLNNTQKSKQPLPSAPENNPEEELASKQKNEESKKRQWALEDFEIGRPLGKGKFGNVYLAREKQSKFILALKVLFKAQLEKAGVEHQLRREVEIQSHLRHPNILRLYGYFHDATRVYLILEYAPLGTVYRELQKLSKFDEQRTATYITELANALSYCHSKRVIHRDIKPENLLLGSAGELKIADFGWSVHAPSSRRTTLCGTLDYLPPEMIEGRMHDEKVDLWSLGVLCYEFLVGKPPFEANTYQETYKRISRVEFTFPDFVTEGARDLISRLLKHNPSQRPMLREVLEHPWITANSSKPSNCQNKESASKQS

Several values for one entry are separate records, joined by “and”; a condition that tells them apart may be missing. Equal values may be shown once.

Sequence of Mitogen-activated protein kinase 1 (Homo sapiens) (P28482 whole entry): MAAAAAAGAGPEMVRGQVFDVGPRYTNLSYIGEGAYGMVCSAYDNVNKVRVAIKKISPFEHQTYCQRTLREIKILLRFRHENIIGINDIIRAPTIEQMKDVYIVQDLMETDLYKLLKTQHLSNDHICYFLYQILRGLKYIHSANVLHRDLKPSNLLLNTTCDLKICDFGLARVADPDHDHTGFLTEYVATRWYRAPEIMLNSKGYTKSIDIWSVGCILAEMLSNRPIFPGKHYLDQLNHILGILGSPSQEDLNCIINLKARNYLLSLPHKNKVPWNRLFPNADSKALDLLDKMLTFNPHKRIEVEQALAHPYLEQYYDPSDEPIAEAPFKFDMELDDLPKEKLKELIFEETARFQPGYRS
Sequence of Tyrosine-protein kinase ABL1 (Homo sapiens) (P00519 whole entry): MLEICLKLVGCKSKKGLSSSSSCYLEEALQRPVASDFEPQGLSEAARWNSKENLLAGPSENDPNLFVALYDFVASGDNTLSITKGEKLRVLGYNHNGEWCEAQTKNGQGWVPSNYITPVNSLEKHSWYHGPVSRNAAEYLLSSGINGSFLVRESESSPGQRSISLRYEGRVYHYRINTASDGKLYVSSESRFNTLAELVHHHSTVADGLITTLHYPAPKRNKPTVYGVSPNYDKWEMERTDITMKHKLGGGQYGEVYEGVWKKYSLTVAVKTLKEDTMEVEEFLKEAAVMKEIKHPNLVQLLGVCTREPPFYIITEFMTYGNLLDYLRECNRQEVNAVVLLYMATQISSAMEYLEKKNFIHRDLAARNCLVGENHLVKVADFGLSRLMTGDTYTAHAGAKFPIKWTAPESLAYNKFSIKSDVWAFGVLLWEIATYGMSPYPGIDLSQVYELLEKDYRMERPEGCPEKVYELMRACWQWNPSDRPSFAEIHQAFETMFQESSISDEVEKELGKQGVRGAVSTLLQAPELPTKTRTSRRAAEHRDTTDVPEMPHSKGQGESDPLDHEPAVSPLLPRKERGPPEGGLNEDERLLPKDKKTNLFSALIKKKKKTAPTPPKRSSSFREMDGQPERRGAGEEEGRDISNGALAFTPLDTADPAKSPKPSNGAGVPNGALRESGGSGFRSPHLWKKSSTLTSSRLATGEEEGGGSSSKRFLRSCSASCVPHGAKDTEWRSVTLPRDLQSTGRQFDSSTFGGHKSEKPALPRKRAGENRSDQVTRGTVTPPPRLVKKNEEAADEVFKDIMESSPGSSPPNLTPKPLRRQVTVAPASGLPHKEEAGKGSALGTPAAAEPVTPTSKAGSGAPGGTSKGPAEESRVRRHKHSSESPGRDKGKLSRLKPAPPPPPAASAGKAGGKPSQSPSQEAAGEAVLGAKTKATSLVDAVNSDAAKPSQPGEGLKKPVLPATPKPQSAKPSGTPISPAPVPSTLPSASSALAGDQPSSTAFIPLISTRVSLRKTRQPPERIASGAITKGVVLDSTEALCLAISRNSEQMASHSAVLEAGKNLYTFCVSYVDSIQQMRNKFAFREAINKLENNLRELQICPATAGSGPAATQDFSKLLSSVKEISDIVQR
Sequence of Casein kinase I isoform delta (Homo sapiens) (P48730 whole entry, looked up, canonical isoform): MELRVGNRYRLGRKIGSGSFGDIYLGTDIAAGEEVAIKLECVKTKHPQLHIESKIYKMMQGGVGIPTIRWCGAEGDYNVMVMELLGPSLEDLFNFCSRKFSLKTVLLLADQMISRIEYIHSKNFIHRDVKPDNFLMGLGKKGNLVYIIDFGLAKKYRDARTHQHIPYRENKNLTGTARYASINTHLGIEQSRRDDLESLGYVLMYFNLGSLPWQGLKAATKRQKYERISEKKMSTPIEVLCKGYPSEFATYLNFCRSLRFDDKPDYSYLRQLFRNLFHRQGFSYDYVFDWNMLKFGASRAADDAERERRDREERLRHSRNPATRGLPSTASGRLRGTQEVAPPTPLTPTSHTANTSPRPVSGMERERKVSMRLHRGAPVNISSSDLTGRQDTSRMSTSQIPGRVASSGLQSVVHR

Regarding `Cn1cc(Nc2nccc(N3CC4CCC(C3)N4C(=O)[C@@H]3CC3(F)F)n2)cn1`, the ΔTm in experiment [1] is 1.98 °C; in experiment [2], 2.84 °C; in experiment [3], 0.33 °C; in experiment [4], 0.6 °C; in experiment [5], 0.56 °C; in experiment [6], 8.08 °C.
Take `Cc1cc(=O)oc2cc(NC(=O)[C@H](Cc3ccc(I)cc3)NC(=O)[C@H]3N[C@@H]4CC[C@H]3C4)ccc12`: the ΔTm is 0 °C in experiment [1]; -0.62 °C in experiment [2]; 0.37 °C in experiment [3]; -0.08 °C in experiment [4]; 0.09 °C in experiment [5]; -0.48 °C in experiment [6].
On to `CC(=O)N1CCC(c2ccc(C(=O)NC3=NCCN3)cc2C(F)(F)F)CC1`, for which the ΔTm in experiment [1] was 0.33 °C; in experiment [2] it was 0.15 °C; in experiment [3], 0.3 °C; in experiment [4] it was -0.03 °C; in experiment [5] it was 0.1 °C; in experiment [6] it was -0.15 °C.
`Cc1cccc(-c2[nH]c(CNc3ccccc3F)nc2-c2ccc3ncnn3c2)n1`: the ΔTm in experiment [1] is 3.23 °C; in experiment [2], 0.92 °C; in experiment [3], 1.1 °C; in experiment [4], -0.02 °C; in experiment [5] it was 0.92 °C; in experiment [6] it was 0.8 °C.
Consider `Cc1nc2ccc(Cl)cc2c(-c2ccccc2)c1CC(=O)O`, for which the ΔTm was found to be 0.63 °C in experiment [1]; 0.84 °C in experiment [2]; 0.35 °C in experiment [3]; 0.14 °C in experiment [4]; 0.28 °C in experiment [5]; 0.17 °C in experiment [6].
For the compound `CN1CCN(C(=O)c2ccc(N(C)c3ncc(C(F)(F)F)c(N[C@@H]4CCC[C@@H]4C(N)=O)n3)cc2)CC1`, the ΔTm in experiment [1] was -0.2 °C; in experiment [2] it was 0.48 °C; in experiment [3] it was 0.31 °C; in experiment [4], 0.51 °C; in experiment [5] it was 0.25 °C; in experiment [6], -0.13 °C.
As for `Cc1ccc(-n2nc(C(C)(C)C)cc2NC(=O)Nc2ccc(OCCN3CCOCC3)c3ccccc23)cc1`, the ΔTm in experiment [2] is 1.17 °C and 1.39 °C; in experiment [3], 3.31 °C and 1.35 °C; in experiment [4] it was 3.17 °C and 2.68 °C; in experiment [5], 0.43 °C and 1.14 °C; in experiment [6] it was 0.18 °C and 0.11 °C.
Regarding `COc1ccc(N(C(=O)Nc2c(C)cccc2C)c2cc(Nc3ccc(N4CCN(C)CC4)cc3)ncn2)c(OC)c1`, the ΔTm was found to be 0.7 °C in experiment [2]; 2.65 °C in experiment [3]; 3.75 °C in experiment [4]; 0.48 °C in experiment [5]; 10.1 °C in experiment [6].
Consider `C[C@]12CC[C@@H]3c4ccc(O)cc4CC[C@H]3[C@@H]1C[C@H]1OC(=O)C[C@]12O`, for which the ΔTm is -0.2 °C in experiment [1]; 0.7 °C in experiment [2]; 0.32 °C in experiment [3]; 0.78 °C in experiment [4]; 0.29 °C in experiment [5]; 0.5 °C in experiment [6].
`CC(C)(C)c1cnc(CSc2cnc(NC(=O)C3CCNCC3)s2)o1`: the ΔTm is 0.04 °C in experiment [1]; 1.29 °C in experiment [3]; 8.72 °C in experiment [4]; 0.73 °C in experiment [5]; 4.45 °C in experiment [6].
Consider `N#CN1CC[C@@H](C(=O)Nc2nc3c(s2)CN(C(=O)CN=[N+]=[N-])CC3)C1`, for which the ΔTm in experiment [1] is 0.86 °C; in experiment [2], 0.33 °C; in experiment [3], 0.49 °C; in experiment [4], -0.33 °C; in experiment [5], 0.62 °C; in experiment [6], -0.54 °C.
In the case of `O=C(Nc1ccc(OC(F)(F)Cl)cc1)c1cnc(N2CC[C@@H](O)C2)c(-c2cc[nH]n2)c1`, the ΔTm worked out at 1.08 °C in experiment [2]; 0.99 °C in experiment [3]; 0 °C in experiment [4]; 0.21 °C in experiment [5]; 0.17 °C in experiment [6].
As for `COc1ccccc1S(=O)(=O)Nc1ccc2c(c1)CN(C)C(=O)N2`, the ΔTm is 0.09 °C in experiment [1]; 1.13 °C in experiment [2]; 0.79 °C in experiment [3]; -0.57 °C in experiment [4]; 0.21 °C in experiment [5]; -0.1 °C in experiment [6].
For the compound `CCc1cnn2c(NCc3ccc[n+]([O-])c3)cc(N3CCCCC3CCO)nc12` (configuration not stated), the ΔTm is 0.22 °C in experiment [1]; 1.31 °C in experiment [3]; 7.6 °C in experiment [4]; 1.41 °C in experiment [5]; -0.54 °C in experiment [6].
With `C[C@@H](Oc1cc(-n2cnc3ccc(OC4CCN(C)CC4)cc32)sc1C(N)=O)c1ccccc1Cl`, the ΔTm in experiment [1] is 1.32 °C; in experiment [2], -0.97 °C; in experiment [3], 0.23 °C; in experiment [4], 1.25 °C; in experiment [5] it was 0.3 °C; in experiment [6], 0.44 °C.
On to `Cc1c(CN2CCC3(CC2)CN(c2ncnc4sc(CC(F)(F)F)cc24)C3)ccc2c1cc(C#N)n2CC(N)=O`, for which the ΔTm was 0.27 °C in experiment [1]; -0.01 °C in experiment [2]; 0.92 °C in experiment [3]; 0.64 °C in experiment [4]; 0.12 °C in experiment [5]; 0.16 °C in experiment [6].
Take `CC(=O)Oc1ccc2c(c1)[C@@]1(C)CCC[C@](C)(C(=O)OC(=O)[C@@]3(C)CCC[C@]4(C)c5cc(OC(C)=O)ccc5CC[C@@H]34)[C@@H]1CC2`: the ΔTm in experiment [1] is 0.17 °C; in experiment [2], 0.49 °C; in experiment [3], 0.28 °C; in experiment [4], -0.85 °C; in experiment [5], -2.79 °C; in experiment [6], -1.32 °C.
